The values below come from PubChem BioAssay (NCI).

Structures are written as SMILES. This is part of a sample that, as a whole, favours compounds with a hit. Of some 83,000 tested, about 20% had one in any assay.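 Assay: single dose, 48 h. Readout: percent growth (0 = no net growth; negative = cell death). Active: <10.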 Unmarked numbers belong to inactive results. Active and inactive are the calls of the source.

Assay in all cases: NCI-60 one-dose screen, 48 h (100 = growth as untreated, 0 = no growth, -100 = all killed)
Common to all, as to settings: 10 µM unless noted

Assay [1] relates to SR leukemia.
For assay [2], the system named is RPMI-8226 leukemia.
The test system of assay [3] is OVCAR-8 ovarian.
Assay [4] deals with OVCAR-5 ovarian.
Assay [5] has as its system OVCAR-4 ovarian.
Assay [6] relates to SK-OV-3 ovarian.
Assay [7] relates to IGROV1 ovarian.
Assay [8] deals with OVCAR-3 ovarian.
For assay [9], the system named is HS 578T breast.
The test system of assay [10] is NCI/ADR-RES ovarian.
Assay [11] has as its system T-47D breast.
The subject of assay [12] is MDA-MB-435 melanoma.
The test system of assay [13] is SW-620 colon.
The subject of assay [14] is MCF7 breast.
Assay [15] concerns HCT-116 colon.
Assay [16] has as its system HCC-2998 colon.
Assay [17] concerns KM12 colon.
In assay [18] the test system is BT-549 breast.

As for `O=C(Nc1ccc(N=Cc2c(O)[nH]c3ccccc23)cc1)Nc1nccs1`, the growth in assay [1] is 10.7%; in [2] it was 83.6%; in assay [3] it was 55.7%; in assay [4], 60.4%; in assay [5] it was 40.6%; in assay [6] it was 55%. For the same compound, the growth in assay [7] was 29.5%; in assay [8], 15.4%; in assay [9], 31.5%; in assay [10], 40.8%; in assay [11], 41.2%; in assay [12] it was -52.7% (active). Further, the growth in assay [13] was 21.4%; in assay [14], 22.7%; in assay [15], 27%; in assay [16], 73.9%; in assay [17] it was 59.2%.

In the case of `COc1cc(/C=N/NC(=O)c2cn(C3CC3)c3c(OC)c(N4CC5CCCNC5C4)c(F)cc3c2=O)ccc1O` (configuration not stated), the growth in assay [1] was -13.4% (active); in [2], -25% (active); in assay [3], 74.2%; in assay [4], 38.4%; in assay [5] it was -52.8% (active); in assay [6], 119%. For the same compound, the growth in [7] is 16.4%; in assay [8] it was -73% (active); in [9], 107%; in assay [10] it was 98.5%; in assay [11] it was -30.4% (active); in [18] it was 107%. Also, the growth in [12] is 95.3%; in assay [13], 0.437% (active); in [14], -27.7% (active); in [15], -59.1% (active); in assay [16], 14.8%; in [17] it was 69.2%.

Regarding `CCO/C=N/C1=C(C#N)C(c2ccc(F)cc2)c2sc3c(CC)cccc3c2O1` (configuration not stated), the growth is 6.82% (active) in [1]; 4.25% (active) in assay [2]; 27.2% in assay [3]; 29.2% in [4]; 60.4% in assay [5]; 64.4% in [6]. The growth in [7] was 23.5%; in [8], -17.4% (active); in [9], 32.5%; in [10], 9.33% (active); in assay [11], 42.7%; in assay [18], 27.7%. Besides, the growth in assay [12] is -12.9% (active); in assay [13], 30.1%; in assay [14], 14.8%; in assay [15], 16.2%; in assay [16] it was 15.6%; in assay [17], 14.8%.

Regarding `Nc1cc(-c2c[nH]c3ccc(Br)cc23)nc2cc(-c3c[nH]c4ccc(Br)cc34)nn12`, the growth in [1] is -1.79% (active); in [2], 15.9%; in [3] it was 24.5%; in assay [4], 7.96% (active); in assay [5], 40.8%; in [6], 116%. For the same compound, the growth is 22.2% in assay [7]; 22.6% in [8]; 54.4% in assay [9]; 35.5% in assay [10]; 39.3% in assay [11]; 76.4% in [18]. In addition, the growth in assay [12] was -20.3% (active); in [13], 5.89% (active); in assay [14], 8.21% (active); in [15], -72% (active); in assay [16], -3.56% (active); in assay [17], -23.2% (active).

In the case of `CCCCc1nc(/C=N/Nc2nc(Nc3ccccc3)nc(Nc3ccc(S(N)(=O)=O)cc3)n2)c(Cl)[nH]1`, the growth in assay [1] was 11.5%; in [2], 96.7%; in [3], 90%; in [4], 102%; in assay [5], 80.6%; in assay [6], 114%. Moreover, the growth in [7] was 98.4%; in assay [8], 46.2%; in assay [9], 77.8%; in [10], 108%; in assay [11], 14.9%; in [18], 47.9%. Also, the growth is 90.3% in [12]; 75.1% in [13]; 46.8% in [14]; 90% in assay [15]; 70.4% in [16]; 103% in [17].

Consider `O=C1[C@H]2Cc3c([nH]c4ccccc34)[C@@H](c3c(Cl)cccc3Cl)N2C(=O)CN1C1CCN(CC2CCCCC2)CC1`, for which the growth in assay [1] was -0.0364% (active); in [2], 66.2%; in assay [3] it was 99.6%; in [4] it was 97.8%; in assay [5], 101%; in [6], 109%. Further, the growth in [7] was 53.2%; in assay [8], 67.9%; in assay [9], 73.5%; in assay [10] it was 91.8%; in [11] it was 94%; in assay [18], 96.5%. In addition, the growth is 101% in [12]; 65.8% in [13]; 51.9% in assay [14]; 35.5% in [15]; 85.3% in [16]; 92% in assay [17].

Regarding `CCCn1cnc2c(c1=N)C(c1ccc(F)cc1)c1sc3c(C)cccc3c1O2` (configuration not stated), the growth in [1] is 8.4% (active); in assay [2], -13.5% (active); in assay [3] it was 40.2%; in assay [4], 42.4%; in [5] it was 35.8%; in assay [6], 41.1%. Besides, the growth in [7] is 25.2%; in [8], -12.6% (active); in assay [9] it was 13.7%; in [10] it was -11.8% (active); in assay [11] it was 38.3%; in assay [12], -58% (active). Besides, the growth in assay [13] is 16.4%; in [14], 18.4%; in assay [15], 16.7%; in assay [16], 57.3%; in [17] it was 24.9%.

For `Nc1nc(N)c2c(n1)NC(c1ccc(Cl)cc1)CC(c1ccc(Nc3nc(NCCO)nc(N4CCOCC4)n3)cc1)=N2` (configuration not stated), the growth was 8.95% (active) in assay [1]; 38.9% in assay [2]; 72% in [3]; 96.7% in assay [4]; 93.8% in assay [5]; 103% in assay [6]. Further, the growth in assay [7] is 78.8%; in [8], 73.2%; in assay [9], 65.9%; in [10], 97.3%; in [11] it was 74.8%; in [18], 71%. The growth in assay [12] was 81.7%; in assay [13], 79.4%; in assay [14] it was 41.9%; in assay [15], 57.3%; in assay [16] it was 108%; in assay [17] it was 65.3%.
